From PubChem BioAssay (NCI)
The panel holds about 79,000 compounds, 15% with a hit somewhere; the sample as a whole holds those more often. A number with no mark means an inactive call. Active and inactive are the calls of the source. Rule as the data show it: active = growth inhibition above about 70%; inactive = the rest.

Tests used:
[1] = NCI Yeast Anticancer Drug Screen. Data for the rad50 strain (AID 155);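 also: 0% = growth of vehicle-only cultures of the same strain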; conditions: S. cerevisiae rad50 strain growth inhibition, active compounds read high
How it was run: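 Cells are treated with compound, grown, and their growth is then scored against vehicle-only cultures of the same repair-deficient yeast strain.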

[2] = NCI Yeast Anticancer Drug Screen. Data for the mec2-1 strain (AID 157); conditions: S. cerevisiae mec2-1 strain, active compounds read high
How it was run: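 Test agents were screened against the mec2-1 yeast strain, with defined DNA repair or cell cycle alteration. Growth was scored as inhibition against vehicle-only controls.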

[3] = NCI Yeast Anticancer Drug Screen. Data for the sgs1 mgt1 strain (AID 161);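 also: 0% = growth of cultures given vehicle only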; conditions: S. cerevisiae sgs1 mgt1 strain, active compounds read high
How it was run: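 Genetically altered yeast, compound exposure, growth inhibition relative to vehicle.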

[4] = NCI Yeast Anticancer Drug Screen. Data for the cln2 rad14 strain (AID 165);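 also: 0% = growth equal to vehicle treated cultures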; conditions: S. cerevisiae cln2 rad14 strain, active compounds read high
How it was run: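 Growth of compound-exposed yeast (cln2 rad14 genotype) measured and expressed as inhibition relative to vehicle.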

[5] = NCI Yeast Anticancer Drug Screen. Data for the bub3 strain (AID 167); conditions: S. cerevisiae bub3 mutant strain, active compounds read high
How it was run: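 Part of a panel of yeast mutants defective in DNA damage repair or cell cycle regulation. Each strain is grown with compound, and inhibition is calculated relative to solvent-treated cultures.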

[6] = NCI Yeast Anticancer Drug Screen. Data for the mlh1 rad18 strain (AID 175); conditions: S. cerevisiae mlh1 rad18 strain growth inhibition, active compounds read high
How it was run: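 In this whole-cell yeast screen, a strain with altered DNA damage repair is challenged with compound, and its growth is measured against matched vehicle-treated controls.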

[7] = at 5.0 µM (retest, dose inferred, filed as 0.5)
[8] = at 50.0 µM (retest, dose inferred, filed as 5.0)

| Compound | growth inhibition [1, 7] | growth inhibition [1, 8] | growth inhibition ([1]; at 50.0 µM) | growth inhibition [2, 7] | growth inhibition [2, 8] | growth inhibition ([2]; at 50.0 µM) | growth inhibition [3, 7] | growth inhibition [3, 8] | growth inhibition ([3]; at 50.0 µM) | growth inhibition [4, 7] | growth inhibition [4, 8] | growth inhibition ([4]; at 50.0 µM) | growth inhibition [5, 7] | growth inhibition [5, 8] | growth inhibition ([5]; at 50.0 µM) | growth inhibition [6, 7] | growth inhibition [6, 8] | growth inhibition ([6]; at 50.0 µM) |
| --- | --- | --- | --- | --- | --- | --- | --- | --- | --- | --- | --- | --- | --- | --- | --- | --- | --- | --- |
| CCC[CH2][Ge]([CH2]CCC)([CH2]CCC)[O]C(C)=O | 2% | 9% | 54.1% | 0% | 19% | 27.3% | 4% | 21% | 61.8% | 1% | -1% | 70.8% (active) | -2% | 6% | 19.2% | 2% | 11% | 52.8% |
| COC(=O)c1c(C)cccc1C(=O)c1ccc(C)cc1C | -14% | -4% | 2.4% | -10% | -3% | -0.1% | -4% | 9% | 10.6% | -38% | -7% | 2.75% | -2% | -16% | 5.05% | -11% | 21% | 23.4% |
| Oc1c(Cl)cc(Br)cc1Cl | 44% | 95% (active) | 84.7% (active) | 19% | 99% (active) | 92.9% (active) | 11% | 93% (active) | 96.5% (active) | 3% | 99% (active) | 78.5% (active) | 13% | 99% (active) | 89.3% (active) | 12% | 97% (active) | 91.8% (active) |
| O=C(Cn1cnc2ccc([N+](=O)[O-])cc21)N1CCN(c2ccccc2)CC1 | -2% | -7% | 10.3% | 4% | 8% | 19.6% | -25% | 2% | 12.1% | 7% | -5% | -53.6% | 10% | 7% | -15.4% | -9% | -22% | 0.6% |
| Cc1ccc2c(ccc3c[n+]4c5ccccc5ccc4n32)c1 | 96% (active) | 99% (active) | 99.4% (active) | 92% (active) | 99% (active) | 99.5% (active) | 95% (active) | 100% (active) | 98.7% (active) | 94% (active) | 99% (active) | 97.3% (active) | 93% (active) | 99% (active) | 99.3% (active) | 95% (active) | 99% (active) | 99.2% (active) |
| COc1cnn(-c2ccccc2)c(=O)c1SCc1ccc(Cl)c(Cl)c1 | -3% | 7% | 42.5% | -3% | 33% | 7.95% | 1% | 62% | 71.2% (active) | -6% | 23% | 49.9% | 2% | 51% | 53% | -4% | 25% | 37.4% |
| COc1ccc(/C=c2\sc3nnc(CCC(=O)Nc4cccc(C(F)(F)F)c4)n3c2=O)cc1 | -2% | 28% | 29.9% | 0% | 43% | 53.4% | -2% | 51% | 44.9% | 1% | 21% | 22.1% | 0% | 38% | 29.6% | -3% | 47% | 76.8% (active) |
| CC(=O)O[C@H]1CC[C@]2(C)C3=CC[C@]4(C)[C@@H](C(C)=O)CC[C@H]4[C@@]34C=C[C@]2(C1)C1C(=O)OC(=O)C14 (some centres undefined) | 2% | 2% | 58.2% | 2% | 6% | 20.7% | 1% | 7% | 29.4% | 4% | 4% | -24% | 3% | 4% | 56.9% | -20% | -26% | 70.8% (active) |
| NC(CCCNc1nc(O)cc(=O)[nH]1)C(=O)O (centres undefined) | -166% | -176% | 18.2% | -51% | -54% | 13.4% | -66% | -68% | 7.3% | -63% | -80% | 66% | -68% | -73% | 0.7% | -127% | -125% | -5% |
| O=C(/C=C/C(=O)OCCCl)OCCCl | 5% | 95% (active) | 69.2% | -24% | 85% (active) | 82.2% (active) | 4% | 62% | 92.5% (active) | 4% | 27% | -22.8% | 46% | 91% (active) | 71.2% (active) | 4% | 95% (active) | 95.2% (active) |
| Nc1nc2nc(I)[nH]c2c(=O)[nH]1 | -4% | -4% | 4.8% | -13% | -16% | -2.5% | 10% | 9% | -5.25% | -8% | -4% | 30.3% | -7% | 3% | 31.6% | -9% | -2% | 10.9% |
| COc1ccc(C(=O)CC2(O)C(=O)N(C)c3c(Cl)cc(Cl)cc32)cc1 (centres undefined) | -1% | 61% | 67.6% | 3% | 56% | 67.3% | 4% | 63% | 61.2% | -2% | 66% | 62% | -2% | 65% | 69% | -2% | 64% | 87.2% (active) |
| C1CSCCCSCCCSCCCSCCCSC1 | 17% | 24% | 31.2% | 8% | 17% | 21.4% | 7% | 20% | 27.5% | 9% | 22% | 47.4% | 22% | 28% | 25.1% | 15% | 36% | -10.8% |
